In PubChem BioAssay (NCATS):
A number with no mark means an inactive call. How the calls were made is not given here.

system: HIV-1 nucleocapsid protein NCp7 (binding to TG oligonucleotide); experiment: HIV Nucleocapsid (AID 346); settings: HIV-1 NC / fluorescein-TGTGTGTG probe, fluorescence polarization;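 further: potency is for inhibitors that block NC binding and lower polarization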
Outline: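 NCp7 100 nM + fluorescein TG4xF 10 nM; Hepes pH 7.5/250mM NaCl/1uM ZnCl2/0.004% PEG 20000; 1 hr RT; FP, 45 s exposure; oligo-only wells as negative control.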
Potency means the concentration at half of the fitted maximal effect.

| Compound | Potency |
| --- | --- |
| CN(C)c1ccc(-c2ccc3ncnc(-n4ccnc4)c3c2)cc1 | > 20 µM |
| COc1ccc(CNc2ncnc3ccc(-c4ccc5c(c4)OCO5)cc23)c(OC)c1 | > 20 µM |
| COC(=O)N1CCC2(CCCN(C(=O)Nc3cccc(C#N)c3)C2)CC1 | > 20 µM |
| COc1ccc(NC(=O)N2CCC3(CC2)CCN(C(=O)c2cccn2C)CC3)cc1 | > 20 µM |
| CC(=O)NCCNc1ncnc2ccc(-c3ccccc3C#N)cc12 | > 20 µM |
| O=c1c(-c2ccc(Cl)cc2)nc2cncnc2n1Cc1ccc(F)cc1 | > 20 µM |
| Cc1noc(C)c1-c1cncnc1-n1ccnc1 | > 20 µM |
| COc1ccc(Oc2ncc3nc(-c4ccc(F)cc4)c(=O)n(Cc4cccs4)c3n2)cc1 | > 20 µM |
| N#Cc1cccc(-c2ccc3ncnc(NCc4cccnc4)c3c2)c1 | > 20 µM |
| CS(=O)(=O)Nc1cccc(-c2nccc(NCc3ccccc3)n2)c1 | > 20 µM |
| O=c1c(CCc2ccccc2)nc2cnc(N3CCOCC3)nc2n1Cc1cccs1 | > 20 µM |
| O=C(Nc1cccc(F)c1)N1CCCC2(CCN(C(=O)c3ccco3)CC2)C1 | > 20 µM |
| O=c1c(-c2cc(F)cc(F)c2)nc2cnc(Oc3ccccc3)nc2n1C[C@H]1CCCO1 | > 20 µM |
| CCNc1ncc2nc(-c3ccc(Cl)cc3)c(=O)n(Cc3ccc(F)cc3)c2n1 | 14 µM |
| CC(=O)N1CCC[C@@]2(CCN(c3ccncc3)C2)C1 | > 20 µM |
